± gives the standard deviation.
system: EfPiwi piRISC loaded with L1MC piRNA (26 nt); assay: pre-steady-state target cleavage rate (min^-1); auxiliary factor: 500 nM Ephydatia muelleri Gtsf1; guide: L1MC piRNA 5'p-UAACUAAAUACUAUGCAAGCUGUAGG; MIWI and MILI are mouse PIWI proteins and EfPiwi is from a freshwater sponge; tags in brackets are library labels; higher = faster piRNA-guided slicing of the target
Outline: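 Cleave-'n-Seq: 1 nM active affinity-purified piRISC with one synthetic guide and 0.1 nM transcribed, DNA-blocked target RNA library were mixed, with or without 500 nM GTSF1 partner protein, in HEPES–potassium acetate buffer at 33 °C for 0–8 or 0–960 min. Uncleaved targets were sequenced and normalised to depth and to weakly complementary targets, three trials were pooled, and k3 was capped at 0.0001 min^-1. The pre-steady-state cleavage rate was fitted […].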

Row | Sequence | pre-steady-state target cleavage rate
1 | UCCUGGUACAGCAUGCUUAGUAUUUAGUUA | 0.00778 ± 0.0028
2 | UCCUGGAUGUCUUUGCAUAGUAUUUAGUUA | 0.00871 ± 0.0039
3 | UCCUGCUACAGCUUGCAUAGUAUUUGGUUA | 0.00556 ± 0.0012
4 | UCCUCCUAAGCUUGCAUAGUAUUUAGUUA | 0.0155 ± 0.0059
5 | UCCUGGUACAGCUGCAUAGUAUUUAGUUA | 0.00843 ± 0.0034
6 | UCCUGGUACAGCUUUGCAUAGUAUUUAGUUA | 0.00974 ± 0.0035
7 | UCCUGCUACUCCUUGCAUAGUAUUUAGUUA | 0.0106 ± 0.004
8 | UCCUGCUACAGGUUGCAUAGUAUAUAGUUA | 0.005 ± 0.0032
9 | UCCUGGUACUGCAUGCAUAGUAUUUAGUUA | 0.0111 ± 0.0032
10 | UCCUGGAUCAGGUUGCAUAGUAAUUAGUUA | 0.012 ± 0.005
11 | UCCUGGUAGAGCUUGGAUAGUAUUUAGUUA | 0.004 ± 0.0023
12 | UCCUCCUACAGCUUGCAUACUAUUUAGUUA | 0.00904 ± 0.0032
13 | UCCUGGAACAGCUUGCAUAGUAUUUUAGUUA | 0.0192 ± 0.0054
14 | UCCUCCUUCAGCUUGCAUAGUAUUAAGUUA | 0.00716 ± 0.0031
15 | UCCUCCUACAGCUUGCAAAGUAAUUAGUUA | 0.00531 ± 0.0022
16 | UCCUGCUACAGCUUGGAUAGUAUAUAGUUA | 0.0128 ± 0.0037
17 | UCCUGCUACAGCUUGCAUUGUAUUUUGUUA | 0.00346 ± 0.0021
18 | UCCUCCUAAAGCUUGCAUAGUAUUUAGUUA | 0.00604 ± 0.0023
19 | UCCUGGUAAAGCUUGCAUAGUAUUUAGUUA | 0.00606 ± 0.002
20 | UCCUGGAUCAGCAUGCAUAGUAUUUAGAAA | 0.00356 ± 0.0021

Row | Sequence | pre-steady-state target cleavage rate
21 | UCCUGCUACAGGUUGCAUAGUAAUUAGUUA | 0.00595 ± 0.0019
22 | UCCUGCUAGAGCUUGCUUAGUAUUUAGUUA | 0.00554 ± 0.002
23 | UCCUCCUACAGCUUGCUUAGUUUUUAGUUA | 0.00738 ± 0.0023
24 | UCCUGGAUCAGCUUGCAUAGUAGUUAGUUA | 0.0207 ± 0.0049
25 | UCCUCCUACUGCUUGCAUAGUUUUUAGUUA | 0.0079 ± 0.0028
26 | UCCUGGAACAGCUUGCAUUGUAUUUAGUUA | 0.00926 ± 0.0026
27 | UCCUGGUACAGCUUGCAUAGUAUUUAGUUUA | 0.0765 ± 0.024
28 | UCCUGCAACAGCUAGCAUAGUAUUUAGUUA | 0.0145 ± 0.004
29 | UCCUGGAACAGGUUGCAAAGUAUUUAGUUA | 0.0118 ± 0.0039
30 | UCCUGGAUCAGCUUGCAUAGUACUUAGUUA | 0.0145 ± 0.0031
31 | UCCUGGAUGAGCUGUGCAUAGUAUUUAGUUA | 0.0255 ± 0.0063
32 | UCCUGGAUGAGCUUGCAUGGUAUUUAGUUA | 0.0127 ± 0.0045
33 | UCCUGGAUCAGCUUGCAUAGUAUUUAUUUA | 0.00293 ± 0.0028
34 | UCCUGGUACAGCUUGCAUAGUAUUUAGUAA | 0.0108 ± 0.0041
35 | UCCUGGAUGUGCUGGCAUAGUAUUUAGUUA | 0.00525 ± 0.0029
36 | UCCUGGUACAGCUUGGAUAGUAUUUAGUUA | 0.0049 ± 0.0027
37 | UCCUCCUACAGCUUGCAUAGUAUUUUGUUA | 0.00791 ± 0.0033
38 | UCCUGGUACAGCUUGCAUAGUCUUUAGUUA | 0.00738 ± 0.0024
39 | UCCUGCUACAGCUUGGAUUGUAUUUAGUUA | 0.00362 ± 0.002
40 | UCCUGGAACAGCUAGCAUAGUAUUAAGUUA | 0.0146 ± 0.0061

— the supplement of paper PMC10338343
